D2 PAM-1 = positive allosteric modulators of human D2 dopamine receptor; DiscoveRx D2 beta-arrestin cells, luminescence, 90 min; 100% = 57 uM dopamine signal; P14416; AID 624464; potentiation, % (no concentration beside the values); actives 0.23% (n = 360,000); in the data active = potentiation above about 50%; inconclusive = mostly about 30% to 49%
Target sequence (P14416 whole entry, looked up): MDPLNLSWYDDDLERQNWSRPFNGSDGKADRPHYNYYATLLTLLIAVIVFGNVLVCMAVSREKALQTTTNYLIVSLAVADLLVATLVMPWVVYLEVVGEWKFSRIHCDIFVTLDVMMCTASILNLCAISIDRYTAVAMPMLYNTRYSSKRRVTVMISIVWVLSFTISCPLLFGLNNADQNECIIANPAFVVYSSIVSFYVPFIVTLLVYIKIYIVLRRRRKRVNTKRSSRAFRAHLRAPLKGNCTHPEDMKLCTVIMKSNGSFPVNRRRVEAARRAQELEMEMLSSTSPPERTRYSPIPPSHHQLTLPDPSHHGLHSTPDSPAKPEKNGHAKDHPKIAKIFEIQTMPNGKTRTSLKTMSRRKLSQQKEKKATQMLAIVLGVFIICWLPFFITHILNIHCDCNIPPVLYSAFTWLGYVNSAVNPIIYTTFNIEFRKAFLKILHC
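PathHunter beta-arrestin assay in DiscoveRx D2 cells. Compounds were added with an EC20 of dopamine (50 nM final) for 90 min at 37 deg C. Luminescence was read 1 h after detection reagent, with 57 uM dopamine as the EC100 control.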
D2 PAM-2 = D2 dopamine receptor (human) potentiation | actives 0.34% (n = 340,000) | HEK293 T-REx D2, calcium flux, EC20 dopamine potentiation | potentiation, % at 10 µM | AID 485347;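 active = potentiation over 3 SD above the plate norm, cut at about 30% in these data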; also: 0% is about no effect
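Potentiation of an EC20 dopamine calcium response measured kinetically over 180 s, after a preceding 180 s compound-only read flagging agonists. Cells: inducible Hek293 Trex D2 line, 4000/well, cultured overnight at 30 C before dye loading.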
D2 ag-1 = activates the human D2 dopamine receptor; actives 0.53% (n = 340,000); AID 485358; activation, % at 2 µM; HEK293 T-REx D2 cells, calcium flux agonist mode; P14416;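 active = activation over 3 SD above normal in the single-dose calcium agonist read, cut at about 30% in these data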; also: 0% is about no effect
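Calcium-flux readout, 1 cycle/sec over 180 s following compound pin transfer, in inducible HEK293 Trex D2 cells (force-coupled); dopamine controls included. Positive calcium responses during this window marked compounds as potential agonists.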
D2 ag-2 = activates the human D2 dopamine receptor; P14416; DiscoveRx PathHunter D2 beta-arrestin, luminescence, 90 min; 100% = 57 uM dopamine signal; activation, % (no concentration beside the values); actives 0.084% (n = 360,000); AID 624465; in the data active = activation above about 40%; inconclusive = between about 15% and that limit
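Agonist mode: compounds alone added to overnight-plated D2 PathHunter cells for 90 min at 37 C, with 57 uM final dopamine (EC100) defining full response. Beta-arrestin recruitment detected by chemiluminescent reagent, read after 1 h at ambient temperature.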
D2 antagonist = antagonizes the human D2 dopamine receptor | P14416 | HEK293 TREx D2 cells, calcium flux, dopamine EC80 | inhibition, % at 10 µM | actives 2% (n = 340,000); in the data active = inhibition above about 30%; inactive = below that, where a call was filed; also: 0% is about no effect
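Tetracycline-induced HEK293 T-REx cells expressing D2 force-coupled to calcium signalling were dye-loaded, exposed to compound for 180 s, then challenged with an EC80 of dopamine; calcium flux was followed kinetically for a further 180 s.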
* hit, by the source's call; ? = inconclusive; . = not tested or not shown. Only some compounds are listed: those with a hit (about 2.4% of all), similar ones and a draw of the others.

SMILES | D2 PAM-1 | D2 PAM-2 | D2 ag-1 | D2 ag-2 | D2 antagonist
O=[N+]([O-])c1ccc(/C=N/NS(=O)(=O)c2ccc(Cl)cc2)o1 | 3 | 3 | 1 | -6 | 45*
OC(COc1ccccc1Cl)CN1CCN(CC(O)COc2ccccc2Cl)CC1 (stereo not drawn) | -44 | -16 | 3 | 0 | 70*
Cc1ccc(CNC(=O)c2ccc(N3CCCC3)c(NC(=O)Nc3ccc(C)cc3)c2)cc1 | . | 4 | 0 | . | .
CN(C(=O)c1ccc(COc2ccccc2Br)o1)c1ccccc1 | -2 | -16 | -1 | 3 | 44*
Cc1ccc(CNC(=O)CCS(=O)(=O)c2ccc3c(c2)oc(=O)n3C)cc1 | 4 | 7 | -1 | 2 | 30*
COc1ccccc1NC(=O)c1ccc(NC(=O)c2ccco2)cc1 | 1 | -20 | 0 | -3 | -14
CCCNC(=O)CSc1nc2ccc(OCC)cc2s1 | -1 | 13 | 1 | -3 | 35*
O=C(CN1CCN(c2ccccc2F)CC1)Nc1ccc2c(c1)CCC2 | -1 | -22 | -1 | 4 | 69*
Cc1ccc(OCC(=O)c2c(N)n(C)c(=O)n(C)c2=O)c([N+](=O)[O-])n1 | -2 | -2 | 0 | -2 | 33*
O=C(NC(=S)Nc1nc2c(s1)CCCC2)c1ccccc1 | -17 | -18 | 4 | -2 | 35*
Fc1ccccc1N1CCN(c2ncnc3onc(-c4ccc(Cl)cc4)c23)CC1 | . | 2 | 1 | . | .
Cc1ccc(CN2CCC(NC(=O)c3ccccc3)CC2)cc1 | -22 | -24 | 0 | -1 | 90*
O=C(Nc1cccc(/C=C/c2ccccn2)c1)c1ccc(-n2cncn2)c([N+](=O)[O-])c1 | 63* | -14 | 0 | 7 | 21
COc1ccc(-c2c(C)nn3c(N4CCN(Cc5ccccc5)CC4)cc(C)nc23)cc1OC | -1 | 31* | 0 | -5 | 26
CC(=O)Nc1ccc(NC(=O)CCS(=O)(=O)c2ccc3c(c2)oc(=O)n3C)cc1 | -10 | -9 | 0 | -2 | 0
Cc1cc(C)c(S(=O)(=O)NCC(c2ccc(N(C)C)cc2)N2CCc3ccccc32)c(C)c1 (stereo not drawn) | . | 0 | 0 | . | .
Cc1ccccc1NC(=O)c1ccc(CN2CCc3ccccc3C2)cc1 | -15 | . | . | -1 | .
COc1ccccc1NC(=O)CSc1nc2ccccc2nc1N1CC(C)OC(C)C1 (stereo not drawn) | -1 | -8 | 0 | -3 | -2
COc1cccc(NC(=O)CSc2nccn2-c2cccc(OC)c2)c1 | -34 | -16 | 1 | -3 | -1
CCOC(=O)Cn1c(CN2CCN(c3cccc(Cl)c3)CC2)nc2c1c(=O)[nH]c(=O)n2C | -7 | -25 | 0 | -4 | 30*
CCN(CC(O)CON=C1c2ccccc2-c2ccccc21)S(=O)(=O)c1ccc(C)cc1 (stereo not drawn) | -21 | 2 | 2 | -1 | 34*
CN(C)c1ccc(Nc2nc3ccccc3n3nnnc23)cc1 | . | 0 | -2 | . | .
COc1cc(/C=C2\SC(N3CCc4ccccc4C3)=NC2=O)cc(OC)c1OC | -23 | -29 | 0 | -8 | 56*
Cc1ccccc1CNC(=O)Cn1cc2c(n1)-c1c(oc(C(=O)N3CCCC3)c1C)CC2 | . | 1 | 1 | . | .
CCOC(=O)N1CCC(N2CCN(S(=O)(=O)CC)CC2)CC1 | -12 | -3 | 0 | 2 | -4
SMILES | D2 PAM-1 | D2 PAM-2 | D2 ag-1 | D2 ag-2 | D2 antagonist
CCOC(=O)c1sc(NC(=O)c2ccncc2)c(C#N)c1C | ? | 31* | 8 | 0 | -1
COc1ccccc1CN1CCCC(N2CCN(c3ccccc3OC)CC2)C1 (stereo not drawn) | -3 | -14 | 1 | -3 | -6
O=C(CSc1nncs1)NC1CCCCCCC1 | -4 | 12 | -1 | -4 | 31*
CCC1CCCCN1CCCNC(=O)c1ccc2c(c1)N(Cc1cccc(C)c1)C(=O)c1ccccc1S2(=O)=O (stereo not drawn) | . | -7 | . | . | .
Cn1c(=O)c([N+](=O)[O-])c(NCCc2ccccc2)c2ccccc21 | -17 | -13 | -1 | -6 | 38*
COc1ccccc1N1CCN(CCOc2c(OC)cccc2OC)CC1 | -36 | -21 | 0 | -4 | 98*
Cc1ccc(S(=O)(=O)Oc2ccccc2N2C(=O)C3CC=CCC3C2=O)cc1 (stereo not drawn) | 6 | -2 | 1 | -1 | 40*
Cc1cc(C)c2c(CC(=O)Nc3ccccc3C(F)(F)F)coc2c1 | . | -25 | -1 | . | .
COc1ccc(/C(N)=N/OC(=O)c2ccc([N+](=O)[O-])c(C)c2)cc1OC | -5 | -4 | 0 | 2 | -11
CCN(CC)CCNC(=O)c1ccc(Sc2ccc(Cl)cc2)c(NC(C)=O)c1 | -18 | -31 | 0 | -6 | 36*
CC1(c2ccccc2)NC(=O)N(CC(=O)N2CCOCC2)C1=O (stereo not drawn) | -16 | -3 | 0 | -3 | 0
CCOc1ccc2[nH]c(=O)c(CN(CCO)Cc3nnnn3CCc3ccccc3)cc2c1 | -9 | -7 | 0 | -4 | 39*
COc1ccc(N(CC(=O)N/N=C/c2ccc(C(=O)O)cc2)S(=O)(=O)c2ccc(NC(C)=O)cc2)cc1 | 0 | -7 | 1 | 2 | 56*
CC(=O)Nc1ccc(/C=N/N2CCCCC2)cc1 | -9 | -1 | 1 | -3 | 4
COc1ccc(N(Cc2nnc3n2CCCCC3)C(=O)Nc2ccc(Cl)cc2)cc1Cl | . | . | 0 | . | .
COc1ccc(C(=O)CSc2nc3cccnc3n2C)cc1 | 1 | 11 | 0 | -3 | -14
Cc1cc(NS(=O)(=O)c2ccccc2)c(C)c(Cl)c1O | 61* | -3 | 0 | 10 | 0
C=CCn1c(SCC(=O)Nc2sccc2C#N)nc2sc(C)c(C)c2c1=O | -12 | -1 | 1 | 1 | 32*
Cc1cccc(C(c2sc3nc(-c4ccco4)nn3c2O)N2CCN(c3ccccc3)CC2)c1 (stereo not drawn) | . | 7 | 0 | . | .
Cc1cccc(CCN2C(Nc3ccccc3)=NC[C@@H]2CC(C)C)c1 | -16 | -25 | 60* | -2 | 70*
COc1ccc(/C=C/c2nc(C#N)c(N3CCC(C)CC3)o2)cc1OC | . | 8 | 0 | . | .
O=C(Nc1ccc(NC(=O)C2CC2)nc1)c1cccc(F)c1 | -20 | -6 | 0 | -4 | -13
O=C(NCCNC(=O)c1ccc(-c2ccc(Cl)c(Cl)c2)o1)c1cnccn1 | 6 | 102* | -1 | 8 | -18
